Assay outcomes (PubChem)
A selection: hits, their analogues and other compounds. The true share with any hit is near 4%.
tim10-1 inh: growth inhibitors of tim10-1 mutant yeast, primary screen, luminescence, uHTS; S. cerevisiae tim10-1 ts strain growth, BacTiter-Glo, 24 h; inhibition, % at 20 µM; 2.2% of 330,000 active;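 active means inhibition of at least 40%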;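 further: mutant grown at 25 °C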
TIM10 inh: growth inhibitors of isogenic TIM10 control yeast, primary screen, counter-screen for tim10-1 yeast inhibitor project, luminescence, uHTS | S. cerevisiae TIM10 strain growth, BacTiter-Glo luminescence, 24 h | inhibition, % at 10 µM | 1.4% of 330,000 active;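 active means inhibition of 40% or more at the single tested concentration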;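 further: wild-type TIM10 isogenic control strain grown at permissive 25 °C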
NLRP3 yeast inh: NALP3 inflammasome inhibitors in reconstituted yeast, primary screen, luminescence, uHTS | inhibition, % at 10 µM | AID 2825, 2010 | 0.39% of 330,000 active | Yeast reconstituted NLRP3/ASC/caspase-1, beta-gal luminescence, 24 h;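 active means inhibition of 50% or more; inactive means inhibition below 50%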
tim23-1 inh: growth inhibitors of tim23-1 mutant yeast, primary screen, luminescence, uHTS; S. cerevisiae tim23-1 growth, BacTiter-Glo luminescence, 24 h; inhibition, % at 20 µM; 1.3% of 330,000 active; AID 463212, 2010;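 active means growth inhibition of the mutant yeast at or above 50%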;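 further: temperature-sensitive mutant grown at 25 °C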
NALP1 yeast inh: NALP1 inflammasome inhibitors in reconstituted yeast, colorimetric, S. cerevisiae, triplicate retest | S. cerevisiae NALP1/ASC/caspase-1 growth, X-gal OD620, 72 h | inhibition, % at 10 µM | 0.61% of 280,000 active | AID 2071, 2009; in the data active means inhibition mostly above about 24%, no sharp cut-off; inactive means mostly below about 32%
tim23-1 confirm: tim23-1 mutant yeast growth inhibitors, confirmation, luminescence, single concentration | 83% of 4,400 active | shares compounds with tim23-1 inh | S. cerevisiae tim23-1 growth, BacTiter-Glo luminescence, 24 h | inhibition, % at 20 µM | AID 463218, 2010;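 active means inhibition above about 39% in either of two replicate wells at 20 µM, limit read from the data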;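 further: temperature-sensitive tim23-1 mutant grown at 25 °C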
A number is an active result; 0 = inactive; - = no result shown.

SMILES	tim10-1 inh	TIM10 inh	NLRP3 yeast inh	tim23-1 inh	NALP1 yeast inh	tim23-1 confirm
Cc1cnc(NC(=O)c2sc(Nc3ccccc3)nc2N)o1	0	0	0	53	-	55
CCOc1cc(-c2nc3ccccc3s2)ccc1O	0	0	0	59	0	0
CC1(c2ccc3ccccc3c2)NC(=O)N(CC(=O)N2CCN(Cc3ccc(C#N)cc3)CC2)C1=O (stereo not drawn)	0	0	0	0	-	-
O=C(COC(=O)c1ccc2ncsc2c1)Nc1cc(Cl)ccc1F	0	0	0	55.5	-	41.1
O/N=C/c1ccccc1Oc1ccc(Cl)cc1	0	0	0	0	0	-
O=C1C=C(c2ccc3ccccc3c2)C[C@@H](c2ccc(Cl)cc2)C1	0	0	0	0	-	-
COc1ccc(S(=O)(=O)N2CCC(C(=O)NCc3cccnc3)CC2)cc1Cl	0	0	0	0	0	-
COc1ccc(C(=O)Nc2nc3ccccc3s2)c(OC)c1	0	0	0	62.6	-	74.8
O=C(COC(=O)c1ccc(S(=O)(=O)C(F)F)cc1)Nc1cccnc1Cl	0	0	0	0	-	-
COc1ccc(N2CCC(CNC(=S)Nc3ccc(C)cc3C)C2)cc1 (stereo not drawn)	0	0	0	52.6	-	67.9
CCOC(=O)/C(C#N)=C/c1ccc(OC)c(OC)c1	0	0	0	0	0	-
O=C(NC1CCCCCC1)c1c(O)nc2sccn2c1=O	0	0	0	69	-	46
Cc1cc(C)c(NC(=O)CC(=O)c2ccccc2)c(Cl)c1	0	0	0	0	0	-
Cc1ccccc1NC(=O)c1cnn(-c2ccccc2)c1C	0	0	0	0	0	-
CC1CC1C(=O)Nc1nc(-c2ccccc2)cs1 (stereo not drawn)	0	0	0	53	0	47
NS(=O)(=O)c1cccc(NC(=O)CCSc2ccccc2Cl)c1	0	0	0	0	0	-
CCCCNC(=S)N/N=C/C1=CCC2CC1C2(C)C (stereo not drawn)	0	0	0	53	0	0
OC[C@@H]1[C@@H](c2ccc(F)cc2)C(c2cccc(Cl)c2)=NN1c1ccccc1	0	0	-	53	-	0
Cc1ccc(C2(c3ccc(C)cc3)CC2C(=O)Nc2ccc([N+](=O)[O-])cc2O)cc1 (stereo not drawn)	0	0	0	50.4	0	0
Cc1cc(N/N=C/c2cccc(Cl)c2)nc(NCc2ccccc2)n1	0	0	0	0	0	-
CCc1cc2c3c(c1)C(C)CC(C)(C)N3C(=O)/C2=C1\SC(=O)NC1=O (stereo not drawn)	0	0	0	59	0	50
CN(CC(=O)Nc1ccc(Cl)cc1)C(=O)CNC(=O)c1ccc(Br)o1	0	0	0	0	-	-
O=C(Cn1cnc2ccccc2c1=O)c1ccccc1	0	0	0	0	0	-
Nc1cccc(C(=O)N/N=C/c2ccsc2)c1	0	0	0	0	0	-
Cc1cccc(C)c1Nc1nnc(SCC(=O)c2ccc(Br)s2)s1	0	0	0	52.5	0	61.1
SMILES	tim10-1 inh	TIM10 inh	NLRP3 yeast inh	tim23-1 inh	NALP1 yeast inh	tim23-1 confirm
Cc1ccc2nc(-c3cc(-c4ccccc4)no3)cn2c1	0	0	0	55	-	47
Cc1ccc(C(=O)N/N=C/c2cc(Br)ccc2O)cn1	0	0	0	63.0	0	51.5
Cc1ccc2occ(/C=N/NC(=O)c3ccccc3O)c(=O)c2c1	0	0	0	53.4	0	51.2
COc1ccc(OC)c(C(=O)COC(=O)c2ccc([N+](=O)[O-])o2)c1	0	0	0	55	-	57
CN(Cc1ccco1)c1ncnc2ccc(-c3ccc4c(c3)OCO4)cc12	0	0	0	51	-	42
COc1ccccc1CN1CCCC(CN(CCN(C)C)C(=O)C2CCCC2)C1 (stereo not drawn)	0	0	0	0	0	-
O=C1C2C3C=CC(C4CC34)C2C(=O)N1/N=C/c1ccc(-c2ccc([N+](=O)[O-])cc2)o1 (stereo not drawn)	0	0	0	0	0	-
CCCCNc1c(-c2ccc(OC)c(SC(C)CC)c2)nc2cc(C)ccn12 (stereo not drawn)	0	0	0	55	-	51
c1csc(-c2nc(NCC3CCCO3)c3ccccc3n2)c1 (stereo not drawn)	0	0	0	0	0	-
O=C(Nc1ccc(N2CCN(C(=O)c3ccco3)CC2)c(Cl)c1)c1cccs1	0	0	0	58	0	53
Cc1cccc(C)c1NC(=O)CNC(=O)C1CC(=O)N(Cc2ccccc2)C1 (stereo not drawn)	0	0	0	0	-	-
N#Cc1cc([N+](=O)[O-])ccc1NC(=O)COC(=O)CN1C(=O)C2CCCCC2C1=O (stereo not drawn)	0	0	0	0	-	-
O=C(Nc1ccc(Cl)c(NC(=O)c2cccs2)c1)c1ccco1	0	0	0	55	0	48
Fc1ccc(-c2csc(Nc3ccccn3)n2)cc1	0	0	0	54	0	41
CC(=O)Nc1ccc2nc(-c3ccccc3)cn2c1	0	0	0	0	0	-
COc1ccc(OC)c(C(=O)COC(=O)c2cc(C)oc2C)c1	0	0	0	0	0	-
CCC(C)Sc1cc(C)c(C#N)c2nc3ccccc3n12 (stereo not drawn)	0	0	0	54	0	0
CCN(CC)c1ccc(C=Nc2ccc(OC)c(S(=O)(=O)N3CCOCC3)c2)c(O)c1	0	0	0	0	-	-
CC1CCCCC12NC(=O)N(CC(=O)OCC(=O)N(C)C1CCCCC1)C2=O (stereo not drawn)	0	0	0	0	-	-
CC(C)(C)NC(=O)N1CCN(S(=O)(=O)c2ccc3c(c2)CCC3)CC1	0	0	0	0	-	-
C=CCn1c(SCc2cc(=O)n3ccsc3n2)nc2cc(Cl)ccc2c1=O	0	0	0	55	0	59
COc1ccc(N(C(=O)c2ccc(S(=O)(=O)N3CCCC3)cc2)C2C=CS(=O)(=O)C2)cc1 (stereo not drawn)	0	0	0	0	0	-
Cc1ccccc1CCN1CCCC(CN(C)C(=O)c2ccc3ncccc3c2)C1 (stereo not drawn)	0	0	0	0	0	-
C[C@@H](NC(=O)/C(C#N)=C/c1ccc(O)c(O)c1)c1ccccc1	0	0	0	0	-	-
Cc1cc(C)cc(NC(=S)NC(=O)C2CC2)c1	0	0	0	54.1	0	0
COc1ccccc1C1CC(=O)Oc2cc(C)c(Cl)c(C)c21 (stereo not drawn)	0	0	-	52.2	-	40.8
COC(=O)c1cc(OC)c(OC)cc1NC(=O)c1cc(C(C)(C)C)oc1C	0	0	0	0	0	-
COc1ccc(-c2csc(COC(=O)C(C)(C)C)n2)cc1	0	0	0	0	0	-
COCCNC(=O)/C(C#N)=C/c1ccc(OCc2ccc(F)cc2)cc1	0	0	0	55.7	0	48.1
CC(=O)c1cccc(NC(=O)CN2C(=O)NC(C)(c3ccc4c(c3)OCCCO4)C2=O)c1 (stereo not drawn)	0	0	0	0	-	-
